Laboratory results published in ChEMBL document CHEMBL4513216, “Probing the Open Global Health Chemical Diversity Library for Multistage-Active Starting Points for Next-Generation Antimalarials” (ACS Infect Dis, 2020).
Hit rate of the full screen: of about 69,000 compounds, about 8,600 (12%) showed an effect of 50% or more. The sample as a whole holds a higher share of strong results than the screen did.

The molecules below were run on Plasmodium berghei (assay: Screen against P. berghei liver stage (PbLuc), transformed with Luciferase, at 10uM). Settings: tested at 10 uM.
Assay type: functional, HepG2

| Compound | INHIBITION [%] |
| --- | --- |
| COCCC(=O)N1CCCC(c2n[nH]cc2C)C1 (stereo not given) | 36 |
| Cc1cn[nH]c1C1COCCN1S(=O)(=O)c1cn[nH]c1 (stereo not given) | 23.2 |
| COCCN(C/C=C/c1ccccc1)Cc1nccs1 | -12.6 |
| O=C(CN1CCOCC1)Nc1cc(C(F)(F)F)ccc1-n1cccc1 | 42.6 |
| CCCN1CCN(C(=O)c2cnc(C)nc2)[C@H]2CS(=O)(=O)C[C@H]21 | 2.15 |
| CS(=O)(=O)NCC(=O)N[C@H]1CN(CC2CC2)C[C@@H]1c1ccccc1 | 65.3 |
| Cc1cc(-c2cnc(NC3CCCC3)nc2-c2ccco2)on1 | -18.9 |
| O=C(Cn1c(=O)oc2ccccc21)N1Cc2cnn(CCO)c2C1 | 13.7 |
| O=C(C[C@@H]1COC[C@H]2CN(CC3CC3)C[C@@H]12)NCc1cccnc1 | 53.4 |
| CCC(CC)C(=O)NC1CCCc2nc(N3CCOCC3)ncc21 (stereo not given) | 7.52 |
| CC(C)N1[C@H](Cn2cncn2)C[C@@H]2CN(Cc3cccs3)CC[C@@H]21 | 57.5 |
| Cc1csc(C(=O)N2CCC(S(C)(=O)=O)CC2)c1 | 43.7 |
| O=S(=O)(Nc1cnc(N2CCCC2)nc1)c1ccc(OC(F)(F)F)cc1 | 40.1 |
| Cc1csc(N2CCCN(C(=O)C(C)n3cncn3)CC2)n1 (stereo not given) | 17.4 |
| Cc1cc(N2CCC(NS(C)(=O)=O)CC2)nc(C(C)C)n1 | 49 |
| CCNC(=O)N1CCC(NC(=O)NCCCc2cccc(F)c2)C1 (stereo not given) | 35 |
| Cc1nc(COC[C@@H]2CC[C@H]3[C@H](CCN3S(C)(=O)=O)O2)cs1 | 25 |
| COCC(=O)N1C[C@H]2CCCC(OCc3cccnc3)[C@H]2C1 (stereo not given in full) | -3.52 |
| O=C(Cc1ccsc1)N1C[C@@H]2OCCN(c3cnccn3)[C@@H]2C1 | 52.3 |
| c1csc(CN2Cc3nccn3CC(Cn3cncn3)C2)n1 (stereo not given) | 28.5 |
| CCOc1ccc(Cl)c(C(=O)N2CCN(CC(C)(C)O)CC2)n1 | 4.52 |
| Clc1cc(N2CCN3CCCCC3C2)nc2[nH]ccc12 (stereo not given) | 72.2 |
| CC(C)NC(=O)C1CN(C(=O)Cc2cccc(F)c2)CC12CCOCC2 (stereo not given) | 10 |
| c1csc(CN2CCC3(CCOCC3COCC3CC3)CC2)n1 (stereo not given) | -18.2 |
| COCC1CN(Cc2cccc(C#N)c2)Cc2nccn2C1 (stereo not given) | 25.1 |
| CCc1nc(C(=O)N2CCCC2)nn1-c1ccccc1Cl | 67.3 |
| CCc1nnsc1C(=O)N1CCOC(c2nc(C)n[nH]2)C1 (stereo not given) | 51.3 |

| Compound | INHIBITION [%] |
| --- | --- |
| CCC1CN(C)c2ccccc2CN1CCn1cncn1 (stereo not given) | 40.6 |
| Cc1csc(CN2CC[C@@](O)(C3CCOCC3)[C@H](C)C2)n1 | 9.55 |
| O=C(CCc1nnc2ccccn2c1=O)NCc1cccnc1 | 37.3 |
| COC(=O)C1CCN(C(=O)Cn2nc(C)nc2-c2ccccc2)CC1 | -3.48 |
| CCOC(=O)C1CCCN(c2nccc(-n3nc(C)cc3C)n2)C1 (stereo not given) | 1.74 |
| CC(=O)N1CCC(c2nccnc2-c2ccc(F)cc2)CC1 | 43.6 |
| CC(C)[C@H](NC(=O)N1CCC(Cc2ccccc2)CC1)C(=O)O | 31.3 |
| CN(C)Cc1ccnc(C2CN(CCc3ccccc3)CCO2)n1 (stereo not given) | 17.4 |
| Cc1noc(C)c1CN1C[C@H]2CNC[C@H]2C1 | -19.2 |
| Cn1cc(C2COC3(CCN(C(=O)c4cccc(O)c4)CC3)C2)cn1 (stereo not given) | 32.2 |
| CN(C)C(=O)N[C@@H]1CN(S(C)(=O)=O)[C@@H]2CCCO[C@@H]21 | 60 |
| CN(Cc1noc(C2CC2)n1)C1CCN(Cc2ccc(F)c(F)c2)C1 (stereo not given) | -19.945 |
| O=C(Nc1ccccc1)N1C[C@@H]2C[C@H](C(=O)N3CCOCC3)[C@H](C1)O2 | 55.4 |
| O=S(=O)(c1cnccc1N1CCN(CCO)CC1)N1CCCCC1 | 8.38 |
| Cc1cccc(NC(=O)[C@@H]2CCCN2Cc2ccccc2C#N)n1 | 0.342 |
| Cc1[nH]ccc1C(=O)NC1CCC(N2C(=O)CCC2=O)CC1 (stereo not given) | -86.5 |
| O=S(=O)(N1CCCCCC1)N1CCCN(CC2CCCO2)CC1 (stereo not given) | 9.57 |
| CCCc1noc(CCC(=O)N2CCCC2Cn2cc(C)cn2)n1 (stereo not given) | -13.5 |
| O=C(NCC1CN(c2ncccn2)Cc2nccn2C1)c1cccnc1 (stereo not given) | -86.4 |
| COCc1nn(C(C)C)c2c1CCN(Cc1ccc(C)s1)C2 | -6.53 |
| COCC1CN(Cc2ccc(C)s2)Cc2nnn(C)c21 (stereo not given) | 21.4 |
| Cc1nnc(NC(=O)NC2CCOc3ccccc32)s1 (stereo not given) | 13.5 |
| COc1ccnc(N2CCN(CC(=O)N3CCC(C)CC3)CC2)n1 | -22.9 |
| O=C(c1cc[nH]n1)N1CCCC(c2cccc(-n3ccnc3)n2)C1 (stereo not given) | 14.4 |
| OCC1CCC2(CC1)CN(Cc1ccccc1F)Cc1ccccc1O2 (stereo not given) | 53.5 |
| CCCC(=O)NCC1CCCN(Cc2cc(C)c(C)o2)C1 (stereo not given) | 54.4 |
| CCN1CCN(Cc2nc(C)no2)CC1 | 0.818 |

| Compound | INHIBITION [%] |
| --- | --- |
| O=C(CCn1cncn1)NC1CCc2nccn2C1 (stereo not given) | -3.7 |
| Cc1ccc(NC(=O)[C@@H]2C[C@H](C(=O)O)CN(Cc3sccc3C)C2)cn1 | 29.4 |
| CC(=O)c1ccc(OCC(C)O)cc1O (stereo not given) | 47.1 |
| Cc1nc(COC[C@H]2CC[C@H]3NCC[C@H]3O2)cs1 | 51.2 |
| Cc1ccc(C)c(C(C(=O)O)N2CCCN(Cc3ccccn3)CC2)c1 (stereo not given) | 0.139 |
| CC(C)(C)c1nc(CN2CCOC(Cn3cncn3)C2)cs1 (stereo not given) | 44.3 |
| CCN1CC2(CC1=O)CN(C(=O)NC(C)C)CCN(S(C)(=O)=O)C2 (stereo not given) | 21.6 |
| Cc1nc(NC(=O)c2cccnc2N2CCOCC2)sc1C | 62.9 |
| Cn1c(CN2CCOC[C@H]2c2nc(C(C)(C)C)co2)nc2ccccc21 | 52 |
| Cc1noc(C2CCN(C(=O)c3cc(Cl)c(Cl)n3C)CC2)n1 | 16.6 |
| Cc1ccc(-c2nc(CN3CCOC(Cn4cccn4)C3)co2)cc1 (stereo not given) | 49.8 |
| CC(C)Oc1cccc(CNC(=O)N2CCC(N3CC=CC3)C2)c1 (stereo not given) | 16.1 |
| CC(=O)NCc1ccc(-c2ccccc2C(=O)O)cn1 | -24.5 |
| Cc1nc(C)c(-c2ccn(CC(=O)Nc3cnn(C)n3)n2)s1 | 82.4 |
| COc1ccc2cc(C3CN(C(=O)CN4CCCC4)CCO3)ccc2c1 (stereo not given) | 64.7 |
| O=C(c1ccoc1)N1CCC(O)(C(F)(F)F)CC1 | 30 |
| CCC[C@H]1CN(CCS(C)(=O)=O)C[C@@H]1NC(=O)c1ccn(C)n1 | 61.2 |
| CC(C)Cc1cc(C(=O)NCC2CCCN(Cc3ccco3)C2)on1 (stereo not given) | -63.8 |
| CN1CCN(c2ccc(NS(=O)(=O)c3ccc(Cl)s3)cc2C(=O)O)CC1 | -12.6 |
| CNC(=O)c1cc2c(nc1NCC1CC1)CCN(S(C)(=O)=O)CC2 | -8.94 |
| COCC(=O)NC1CC2(CCN(CCN(C)C)CC2)c2ccccc21 (stereo not given) | 53.9 |
| CC(C)CC(=O)NCCCc1cc(N)n(-c2ccccc2)n1 | 16.6 |
| COCCCn1ccnc1-c1cnc(OC)nc1 | 10.1 |
| c1coc(CN2CCO[C@H]3[C@H](OCC4CCCC4)CC[C@@H]32)c1 | 47.4 |
| Cc1cc(N2CCN(C3CCSCC3)CC2)n2nc(C)c(C)c2n1 | 51.4 |
| CCCC(=O)N1CCC(Nc2nc(O)cc(-c3ccsc3)n2)CC1 | 10.7 |
| CC(=O)c1cn(CCC(=O)N[C@@H](CC(C)C)C(=O)O)c2ccccc12 | 11.9 |

| Compound | INHIBITION [%] |
| --- | --- |
| CN(Cc1ccc(C(=O)O)cc1)C(=O)c1sccc1OC(F)F | 52.5 |
| CC(C)c1ccc(OCCNC(=O)c2ccoc2)cc1 | 87.1 |
| Cc1cnccc1NCCNC1CCN(CC(C)C)CC1 | -58.7 |
| Cc1ccc(N2CCCN(C(=O)CCc3ccsc3)CC2)nn1 | 1.04 |
| O=C1c2cccnc2OC(CN2CCOCC2)CN1CC1CC1 (stereo not given) | 24.5 |
| CNc1cc(C)nc(C2COCCN2CCc2ccccc2)n1 (stereo not given) | -2.9 |
| O=C(C1CCC1)N1CCc2onc(Cn3cccn3)c2C1 | 24.5 |
| CN1C(=O)COc2ccc(C(=O)Cn3cnc4ccsc4c3=O)cc21 | 47.9 |
| Cc1cc(NC(=O)C(C)C)n(-c2nc(C)c(C)c(=O)[nH]2)n1 | 93.2 |
| Cc1ccsc1C(=O)N1Cc2ncn(C)c2C(COCC2CC2)C1 (stereo not given) | 11.4 |
| CCc1nc(CN(C)C2CCN(CC(F)(F)F)C2)no1 (stereo not given) | 4.71 |
| CC(C)(O)CN1CCN(C(=O)COCC2CC2)CC1 | -38.8 |
| O=C(NCCCn1nc2ccccn2c1=O)Nc1ccccc1Cl | 7.12 |
| Cc1nc(C2(O)CCCNCC2)sc1CCOc1ccccc1 (stereo not given) | 49.6 |
| c1ccc(N2CCN(Cc3cnc(C4CCCCO4)nc3)CC2)cc1 (stereo not given) | 21.1 |
| CN1CCN(C2CCN(CCOc3ccc(C#N)cc3)CC2)C1=O | 41.5 |
| COc1ccc(S(=O)(=O)NCCC(=O)NCc2ccoc2)cc1OC | 3.77 |
| O=C1NC(=O)c2c3c(nc(O)c21)CCCC3 | 29.3 |
| O=C(NCc1cnc2n1CCN(Cc1cccs1)C2)c1ccno1 | 12.2 |
| CN(C)CC(=O)N1CCc2cccc(S(=O)(=O)N3CCOCC3)c2C1 | 21.2 |
| O=C(c1csnn1)N1CCc2[nH]nc(COc3cccc(Cl)c3)c2C1 | 73 |
| Cc1csc(N2CCN(C(=O)c3cc(C4CC4)[nH]n3)CC2)n1 | 12 |
| CN(C)S(=O)(=O)c1ccc(CN2CCCC2c2ccsc2)o1 (stereo not given) | -0.96 |
| CCN(C)c1ncnc2c1CCN(Cc1nccs1)CC2 | -37.8 |
